The text below walks through data of PubChem BioAssay (NCI).

Assay [1] can be described thus: NCI Yeast Anticancer Drug Screen. Data for the rad50 strain (AID 155).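 Also: 0% = growth of vehicle-only cultures of the same strain.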 The following applies: S. cerevisiae rad50 strain growth inhibition; at 50.0 µM; active compounds read high. The method in brief:
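Vehicle-treated cultures provide the reference for the growth inhibition reported for compound-exposed, repair-deficient yeast.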

A short description of assay [2]: NCI Yeast Anticancer Drug Screen. Data for the mec2-1 strain (AID 157). The settings on record: S. cerevisiae mec2-1 strain, at 50.0 µM, active compounds read high. Summed up:
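mec2-1 yeast strain, carrying an alteration in DNA damage repair or cell cycle control, was exposed to compounds; growth inhibition was measured relative to vehicle-treated controls.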

Assay [3] is described as follows: NCI Yeast Anticancer Drug Screen. Data for the sgs1 mgt1 strain (AID 161).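 Also: 0% = growth of cultures given vehicle only.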 The following applies: S. cerevisiae sgs1 mgt1 strain, at 50.0 µM, active compounds read high. The method in brief:
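Compounds are added to genetically altered yeast, and growth is compared with cultures given vehicle alone to give percent inhibition.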

The nature of assay [4]: NCI Yeast Anticancer Drug Screen. Data for the cln2 rad14 strain (AID 165).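 Also: 0% = growth equal to vehicle treated cultures.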 The settings on record: S. cerevisiae cln2 rad14 strain, at 50.0 µM, active compounds read high. Summed up:
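Yeast carrying cln2 and rad14 alterations (cell cycle control and DNA damage repair) were exposed to compounds. Growth inhibition was measured against vehicle-treated controls.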

A short description of assay [5]: NCI Yeast Anticancer Drug Screen. Data for the bub3 strain (AID 167). The settings on record: S. cerevisiae bub3 mutant strain, at 50.0 µM, active compounds read high. The method in brief:
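Mutant yeast screening strain plus compound; vehicle-treated cultures serve as the 0% inhibition reference.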

Assay [6] can be described thus: NCI Yeast Anticancer Drug Screen. Data for the mlh1 rad18 strain (AID 175). The settings on record: S. cerevisiae mlh1 rad18 strain growth inhibition; at 50.0 µM; active compounds read high. The method in brief:
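Growth inhibition of the yeast strain was measured after compound exposure and expressed relative to vehicle-treated controls. The strain carries defined defects in DNA damage repair.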

This is part of a sample that, as a whole, favours compounds with a hit. Of some 79,000 tested, about 15% had one in any assay. A number with no mark means an inactive call. Calls of active or inactive are those of the source. Rule as the data show it: active = growth inhibition above about 70%; inactive = the rest.

On to `COc1ccc2cc(NC(=O)N/N=C\c3ccc(Cl)cc3)ccc2c1`, for which the growth inhibition in assay [1] was 33.2%; in assay [2] it was 8.9%; in assay [3], 26.9%; in assay [4], 4.4%; in assay [5], 27%; in assay [6] it was 30.4%.

Take `O=C1COCCO1`: the growth inhibition in assay [1] was 2.45%; in assay [2] it was -8.55%; in assay [3], 6.45%; in assay [4], -14%; in assay [5], -6.55%; in assay [6], -19.5%.

`C=CCOC(=O)Oc1ccc(Cl)cc1`: the growth inhibition in assay [1] was 27.6%; in assay [2] it was -13.9%; in assay [3], 23.1%; in assay [4] it was -0.85%; in assay [5], -2.7%; in assay [6] it was 28.6%.

Consider `CCOc1ccc(OCC)c2c1C(=O)c1ccccc1C2=O`, for which the growth inhibition in assay [1] is -6.8%; in assay [2], 15.3%; in assay [3] it was 1.15%; in assay [4], -1.3%; in assay [5], 9.15%; in assay [6], -5.8%.

For `O=COC(Cc1ccccc1)c1ccc2c(c1)OCO2` (configuration not stated), the growth inhibition is 32.2% in assay [1]; -5.2% in assay [2]; 1.6% in assay [3]; -7.2% in assay [4]; 30.6% in assay [5]; -3.05% in assay [6].

For the compound `CCOC(=O)NN(C(=O)OCC)C(=C(c1ccccc1)N1CCOCC1)N(NC(=O)OCC)C(=O)OCC`, the growth inhibition in assay [1] was 6.3%; in assay [2], 5.6%; in assay [3], -2.7%; in assay [4], 31.1%; in assay [5], -2.25%; in assay [6] it was 10.8%.

In the case of `COc1cc2c(cc1OC)C(c1ccc(N=Cc3ccc(N(C)C)cc3)cc1)N(C(=S)Nc1cc(Cl)ccc1Cl)CC2` (configuration not stated), the growth inhibition in assay [1] is 35.5%; in assay [2], 5.15%; in assay [3], 40.7%; in assay [4], 21.7%; in assay [5], 24.1%; in assay [6] it was 26.9%.

Consider `C=CCCC1(C)OC(C)C(C)O1` (configuration not stated), for which the growth inhibition is 8.75% in assay [1]; 3.65% in assay [2]; -0.95% in assay [3]; -33% in assay [4]; -5.85% in assay [5]; -4.9% in assay [6].

As for `CCOC(CCC#N)c1ccc(C)cc1` (configuration not stated), the growth inhibition in assay [1] was 10.2%; in assay [2], 5.65%; in assay [3], 34.1%; in assay [4] it was 25.2%; in assay [5] it was 0.8%; in assay [6], 22.3%.

`O=C1ON(c2ccccc2)C(c2cccc(Cl)c2)N1c1ccccc1` (configuration not stated): the growth inhibition in assay [1] was 14.1%; in assay [2], -2.85%; in assay [3], -3.95%; in assay [4], 3.25%; in assay [5] it was 9.25%; in assay [6], -16.1%.

With `CCOC(=O)/C(O)=C/c1nc2ccccc2nc1C`, the growth inhibition in assay [1] is 18.8%; in assay [2], 5.65%; in assay [3], 8.9%; in assay [4], -6%; in assay [5], -17.3%; in assay [6], 14.7%.

For `CCOC(=O)CCCN`, the growth inhibition in assay [1] is -8.45%; in assay [2], -3%; in assay [3] it was -6.95%; in assay [4], 56.7%; in assay [5], -39.8%; in assay [6], -16.1%.

In the case of `CC1(C)OC[C@@H](N)[C@@H](O)CO1`, the growth inhibition in assay [1] was -9.35%; in assay [2] it was 12.6%; in assay [3] it was 0.05%; in assay [4], -31.9%; in assay [5], 0.55%; in assay [6], 1.95%.

For the compound `c1ccc(-c2cc3cc4c(cc3[nH]2)Oc2ccccc2O4)cc1`, the growth inhibition was 5.45% in assay [1]; 14.4% in assay [2]; 18.4% in assay [3]; 10.8% in assay [4]; 5.2% in assay [5]; 3.1% in assay [6].

Consider `Cc1cccc2sc(=S)[nH]c12`, for which the growth inhibition was 35% in assay [1]; 18.6% in assay [2]; 28.9% in assay [3]; 19.9% in assay [4]; 29.8% in assay [5]; 30.6% in assay [6].

As to `Nc1cc(Cl)c2c(c1)C(=O)c1ccccc1-2`, the growth inhibition in assay [1] was -2.45%; in assay [2], 0.7%; in assay [3] it was -3.95%; in assay [4], -5.3%; in assay [5], -5.3%; in assay [6], -5.4%.

As to `COC(=O)/C(C#N)=C/NC(=S)Nc1ccccc1`, the growth inhibition is -48.1% in assay [1]; -0.85% in assay [2]; -44.5% in assay [3]; 11.2% in assay [4]; -26.3% in assay [5]; -33.2% in assay [6].

Regarding `CCCCC(Nc1nncs1)Nc1nncs1`, the growth inhibition in assay [1] is -8.9%; in assay [2], -18%; in assay [3] it was 9.85%; in assay [4], 3.7%; in assay [5], 11.3%; in assay [6], 2.6%.

Turning to `CCCCCC(=O)OCC[N+](C)(C)C`, the growth inhibition is -29.8% in assay [1]; -29.9% in assay [2]; -6.95% in assay [3]; 4.85% in assay [4]; -25.2% in assay [5]; -13.2% in assay [6].

On to `CCOC(=O)N1C(=O)c2ccccc2C1=O`, for which the growth inhibition is -7.35% in assay [1]; -13.2% in assay [2]; -16.8% in assay [3]; -8.75% in assay [4]; -13.3% in assay [5]; -9.25% in assay [6].

For `Cc1ccc(S(=O)(=O)NC(=O)Nc2c(-c3nc4ccccc4s3)[n+]([O-])c3ccccc3[n+]2[O-])cc1`, the growth inhibition was 27.8% in assay [1]; 5.5% in assay [2]; 15.2% in assay [3]; 30.4% in assay [4]; 10.1% in assay [5]; 18.9% in assay [6].

Consider `CCOC(=O)c1ccc(NN=NC(C)(C)C)cc1`, for which the growth inhibition in assay [1] is 10.8%; in assay [2], -8.5%; in assay [3] it was -15.2%; in assay [4], -29.2%; in assay [5], -7.3%; in assay [6], -11.1%.

Consider `COC(=O)NCC(OC(=O)c1cc2c(cc1I)OCO2)C1=CCCCC1` (configuration not stated), for which the growth inhibition in assay [1] was 54.5%; in assay [2] it was 30.1%; in assay [3], 37.6%; in assay [4] it was 29.2%; in assay [5] it was 48.8%; in assay [6], 28.8%.

For the compound `CN(C)CCN1N=Nc2cccc3cccc1c23`, the growth inhibition in assay [1] was 43.3%; in assay [2] it was 18.2%; in assay [3], 10.9%; in assay [4], 19.2%; in assay [5], 30.6%; in assay [6], 39.4%.

As for `CCOc1nc(N)nc(C)c1N=Nc1ccc(C)cc1`, the growth inhibition in assay [1] is 1.75%; in assay [2] it was -8.45%; in assay [3], -4.5%; in assay [4] it was -34.4%; in assay [5], -5.05%; in assay [6], 2.45%.

For the compound `Cc1cc(C)n(-c2ccnc(-n3nc(C)cc3C)n2)n1`, the growth inhibition is 22% in assay [1]; 23.9% in assay [2]; 33.9% in assay [3]; 7.7% in assay [4]; 21.6% in assay [5]; 40.3% in assay [6].

With `C=C1C(=O)OC2/C=C(\C)CC(O)/C=C(/C)CC(OC(=O)C(O)(CO)C(C)S)C12` (configuration not stated), the growth inhibition in assay [1] is -14%; in assay [2], 6.55%; in assay [3], -22.4%; in assay [4], 3%; in assay [5], -3.8%; in assay [6], -22.7%.

With `O=C(N/N=C\c1ccc(Cl)c(Cl)c1)c1ccncc1`, the growth inhibition is -6.65% in assay [1]; -1% in assay [2]; -3.05% in assay [3]; 5.4% in assay [4]; -1.75% in assay [5]; -5.7% in assay [6].

Consider `O=C(/C=C(\c1ccccc1)C1C2C=CC(C2)C1c1ccccc1)c1ccccc1` (configuration not stated), for which the growth inhibition was 61.6% in assay [1]; 64.2% in assay [2]; 91.7% (active) in assay [3]; 49% in assay [4]; 75.2% (active) in assay [5]; 88.8% (active) in assay [6].

In the case of `O=C1CC2C3CC(Br)C4C3CC2C14` (configuration not stated), the growth inhibition in assay [1] is 4.95%; in assay [2], -0.25%; in assay [3], 1.75%; in assay [4] it was 6.5%; in assay [5], 7.2%; in assay [6] it was 4.75%.

For the compound `NC(CO)C(O)c1ccc([N+](=O)[O-])cc1` (configuration not stated), the growth inhibition in assay [1] was -14.6%; in assay [2] it was -33.2%; in assay [3], -3.3%; in assay [4] it was -7.25%; in assay [5] it was -12.2%; in assay [6], -13.7%.

On to `NCCNC(=O)CCC(CN(CC(=O)O)CC(=O)O)N(CC(=O)O)CC(=O)O` (configuration not stated), for which the growth inhibition is 42.8% in assay [1]; 69.7% in assay [2]; 44% in assay [3]; 57% in assay [4]; 39% in assay [5]; 42.7% in assay [6].
